Screening results as filed in PubChem BioAssay.
Hits are enriched below; roughly 4.3% of the tested compounds scored in any of these assays.
KKLEB tox = cytotoxicity in KKLEB CF airway cells, primary screen, cytotoxicity control for CF NF-kB inhibitor project, cell-based, uHTS, fluorescence assay plates. activity change (cytotoxicity), % at 5 µM. actives 0.36% (n = 360,000). KKLEB CF airway cells viability, ATPlite luminescence, overnight; active compounds read low; cells stimulated with P. aeruginosa culture filtrate;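 active = corrected activity change at or below -50% at 5 µM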
TRPM1 prom inh = inhibitors of MITF-dependent TRPM1 promoter reporter, primary screen, cell-based, SK-MEL-5, single point, luciferase; SK-MEL-5 TRPM1 promoter luciferase, 24 h; inhibition, % at 12.5 µM; actives 0.83% (n = 330,000); AID 488899, 2010;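 active = mean inhibition across replicates of 60% or more, whatever share of single replicates reaches that level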
CF NFkB block = inhibitors of PAF-induced NF-kB signaling, primary screen, cell-based, GFP fluorescence, uHTS; KKLEB NF-kB-GFP reporter, GFP fluorescence overnight; inhibition, % at 5 µM; actives 0.86% (n = 360,000); AID 588850, 2011;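 active = at least 50% inhibition at 5 µM, scaled per plate between neutral and stimulator controls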;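 note: PAF is a Pseudomonas aeruginosa culture filtrate used as stimulus; plate controls were PAF-stimulated DMSO wells for no effect and unstimulated DMSO wells for full effect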
HIF-2a block = HIF-2a reporter inhibitors, primary screen, luminescence, 786-0 RCC cells; 786-0 RCC cells HIF-2a reporter, luciferase luminescence, overnight; AID 624352, 2012; actives 0.72% (n = 360,000); inhibition, % at 18.8 µM;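 active = inhibition of the luminescence signal of 40% or more relative to plate controls, in a single-dose primary screen at 18.75 µM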
Peg3 prom inh = Peg3 promoter-driven luciferase inhibitors, primary screen, cell-based, HeLa, luciferase luminescence; HeLa PEG-Prom luciferase reporter, overnight; inhibition, % at 20 µM; actives 1.7% (n = 360,000);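 active = inhibition of at least 50% at 20 µM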
CHOP inh = inhibitors of CHOP promoter induction, primary screen, cell-based, unfolded protein response, luciferase reporter; CHO-K1 CHOP-promoter luciferase, tunicamycin-induced, 15-18 h; inhibition, % at 10 µM; actives 3.8% (n = 220,000); AID 2732, 2010;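 active = compounds that reduced the stress-induced luciferase reporter signal by more than about 70% of percent inhibition, limit read from the data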;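 note: 0% = tunicamycin plus vehicle and 100% = wells without tunicamycin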
CHOP inh conf = retest of CHOP induction inhibitors, confirmation, cell-based; AID 504437, 2011; actives 45% (n = 2,100); shares compounds with CHOP inh; inhibition, % at 10 µM; CHO-CHOP promoter luciferase reporter, tunicamycin-induced, luminescence;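 active = mean of three repeat readings of reporter signal inhibition above a set limit, cut at about 70% in these data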;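 note: 0% = tunicamycin plus vehicle and 100% = wells lacking tunicamycin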
* hit, by the source's call; / = no result given.

SMILES	KKLEB tox	TRPM1 prom inh	CF NFkB block	HIF-2a block	Peg3 prom inh	CHOP inh	CHOP inh conf
Cc1ccc(C2CN(C)C3(C(=O)Nc4ccccc43)C23COc2ccccc2C3=O)cc1 (configuration not stated)	3.7	0.3	7.2	4.8	34.0	106.8*	88.1*
COC(=O)/C=C/S(=O)(=O)c1ccc(NC(C)=O)cc1	-22.0	21.0	90.7*	12.6	105.0*	/	64.0
FC(F)C(F)(F)C(F)(F)C(F)(F)c1cc(-c2ccccc2)n[nH]1	-4.5	-9.4	13.9	-71.0	-34.4	106.1*	110.6*
c1ccc(-c2nn3c(-c4ccccc4)nnc3s2)cc1	10.1	5.6	-25.2	-51.6	-27.1	2.1	/
CC(C)(C)c1ccc(C(=O)NNC(=O)c2cccc(Br)c2)cc1	5.2	-32.6	-11.7	-97.7	-11.0	101.8*	94.0*
CN1CCC(N(C)CC(C)(C)NS(=O)(=O)c2ccccc2)CC1	-2.7	-0.7	2.0	18.4	3.9	-2.6	/
C/C(CCc1oc2ccc(Br)cc2c1-c1ccc(C)o1)=N/O	-17.4	7.5	-17.8	25.6	18.6	97.3*	38.6
CCCOC1CCCN(C(=O)c2cc(COc3ccc(F)c(F)c3)on2)C1 (configuration not stated)	8.2	-90.5	-12.5	-187.0	-237.6	/	/
CC(C)Oc1cc(NC(=O)CS(=O)CC(=O)Nc2cccc(C(F)(F)F)c2)c(Cl)cc1Cl (configuration not stated)	-7.5	15.5	-4.0	-16.0	17.1	107.3*	120.1*
COc1ccc(NC(=O)CN2CCCC(C)C2)c([N+](=O)[O-])c1 (configuration not stated)	2.9	1.4	-4.1	-41.6	-26.6	101.1*	40.4
CC1(C(=O)Nc2ccc3c(c2)OCCO3)CN(S(C)(=O)=O)CC(=O)N1C1CCCCCC1 (configuration not stated)	/	/	/	-77.0	/	/	/
Fc1ccccc1/C=N/Nc1ncnc2ccccc12	-3.6	-16.4	-9.1	-266.1	-272.3	-16.7	/
CCCOc1c(Cl)cc(/C=N/O)cc1OCC	-8.0	-12.7	12.0	25.8	-8.5	101.8*	-20.7
O=C(Cc1ccc(Cl)cc1)NCCc1c[nH]c2ccccc12	-4.8	6.3	13.5	0.8	4.7	/	/
CCc1nnc(NS(=O)(=O)c2ccc(NC(=S)NC(=O)/C=C/c3ccc(C(C)C)cc3)cc2)s1	2.7	-5.1	-15.9	-8.4	3.9	104.7*	117.7*
N=c1c(C(=O)NC2CCCC2)cc2c(=O)n3ccccc3nc2n1Cc1ccccc1	-20.4	-2.4	1.0	-6.1	-23.8	/	/
CC(C)CCC1(C)NC(=O)N(CC(=O)c2ccc[nH]2)C1=O (configuration not stated)	5.1	9.0	6.3	-1.2	5.2	/	/
CCOC(=O)c1c(NC(=O)C2=C(C)NC(=S)NC2c2ccc(F)cc2)sc(C)c1C (configuration not stated)	14.7	2.1	-10.6	7.1	19.7	58.8	/
Cc1cccc(N/C(N)=N/c2nc(C)c(Cc3ccccc3)c(=O)[nH]2)c1	22.7	5.6	-20.6	18.5	13.2	101.1*	12.8
Cc1ccc(CNC(=O)c2ccc3c(=O)c(O)c(-c4ccc(C)cc4)[nH]c3c2)cc1	-10.1	56.0	-10.4	16.5	27.7	103.0*	59.8
CCOC(=O)c1cccc(NC(=O)CSc2nnc(COc3ccccc3C)o2)c1	3.3	-4.7	-7.3	-14.2	7.7	107.6*	12.0
COc1ccccc1-c1cnc(C(O)c2cccc(CN3CCCCC3)c2)[nH]1 (configuration not stated)	15.5	/	-17.0	-9.2	-17.2	/	/
C/C=C/C=N/Nc1nc(-c2ccc([N+](=O)[O-])cc2)cs1	10.3	-12.7	-19.3	-51.4	-42.0	97.7*	-9.1
O=S(=O)(Nc1cc(Sc2ncn[nH]2)c(O)c2ccccc12)c1ccccc1	7.3	40.5	79.0*	3.4	-4.8	105.7*	77.2*
COc1cccc2cc(C(=O)N3CC(C)OC(C)C3)c(=O)oc12 (configuration not stated)	-10.6	-3.4	30.7	12.3	4.2	/	/
SMILES	KKLEB tox	TRPM1 prom inh	CF NFkB block	HIF-2a block	Peg3 prom inh	CHOP inh	CHOP inh conf
Nc1c(C(=O)N/N=C/c2ccc(F)cc2)oc2nc(-c3ccccc3)cc(-c3ccco3)c12	3.2	10.8	-7.8	1.6	36.5	100.6*	-1.9
Cc1ccc(S(=O)(=O)N2CCC(C(=O)N3CCc4ccccc43)CC2)cc1C	7.9	-7.4	-22.4	-12.6	-7.3	/	/
CC(=O)Nc1ccc(NC2=C/C(=N/S(=O)(=O)c3cccs3)c3ccccc3C2=O)cc1	-32.3	102.0*	80.8*	18.5	14.8	107.3*	-41.7
CC(C)c1ccc(C2C3CSCC=C3C(C#N)=C(N)C2(C#N)C#N)cc1 (configuration not stated)	/	/	/	/	/	106.5*	122.5*
Cc1ccc(CSc2nc(N)cc(=O)[nH]2)cc1	-11.1	-7.3	4.4	-5.6	-3.7	/	/
CCOc1ccc(CN2CCN(Cc3nc4c(s3)CCCC4)CC2CCO)cc1 (configuration not stated)	-10.1	-11.3	-0.7	11.7	7.4	25.0	/
COC(=O)c1ccc(-c2nc(O)c(C)s2)cc1	6.0	-5.5	-12.4	-11.2	-3.3	3.9	/
Oc1ccc(Oc2ccc3c(C(F)(F)F)cc(C(F)(F)F)nc3n2)cc1	-0.4	55.2	0.5	10.4	13.1	98.4*	101.1*
Cc1cc2nc(-c3ccc(SCC(=O)NC(C)C)nc3)[nH]c2cc1C	/	/	/	/	/	0.5	/
N#C/C(=C\c1ccc(OC(=O)c2ccc(Br)s2)cc1)c1nc2ccccc2[nH]1	-1.8	-58.5	-37.3	-58.6	-225.9	100.0*	39.4
CCCCCCn1c(=O)c(C(=O)N/N=C/c2cccc(F)c2)c(O)c2ccccc21	-37.9	8.4	24.1	19.1	10.0	105.1*	99.7*
O=C1c2ccccc2C(=O)N1OS(=O)(=O)c1ccccc1	/	/	/	/	/	107.8*	-58.0
O=C(Nc1ccnn1C1CCN(Cc2cccc(OCCO)c2)CC1)c1cccc(F)c1	10.7	-5.8	3.9	14.3	14.3	/	/
C=CCc1cccc(/C=N/NC(=O)CCCNc2ccc(C)cc2)c1O	-5.5	3.6	-0.4	19.8	29.4	96.8*	74.8*
Cc1cc2nc(-c3ccc(SCC(=O)N4CCc5ccccc54)nc3)[nH]c2cc1C	-52.2*	-19.6	29.0	-210.8	113.8*	107.2*	25.6
CCOC(=O)c1c(CN2CCOCC2)n(-c2ccccc2)c2cc(Br)c(O)cc12	-16.5	10.2	23.0	24.5	32.2	98.7*	95.4*
CC(C)(C)NC(=O)C1Cc2ccccc2CN1 (configuration not stated)	-3.9	0.0	-14.9	11.5	18.4	15.7	/
CCc1nccn1-c1cc(C(C)(C)C)nc2c(-c3ccc(Cl)cc3)cnn12	-19.1	-22.1	15.4	-112.1	-59.8	14.9	/
